In the library only some 10% were active in any assay of this set; here they are far more common.
G9a block: blocks human histone lysine methyltransferase G9a; Q96KQ7; G9a H3K9 monomethylation, AlphaScreen, 2 h; Potency, µM (top dose mostly 102 µM), most hits filed as inhibitors; 8.8% of 350,000 active; AID 504332; also: nearly all actives have a fitted effect of over 75% in size
Target sequence (Q96KQ7 913-1193 limits assumed): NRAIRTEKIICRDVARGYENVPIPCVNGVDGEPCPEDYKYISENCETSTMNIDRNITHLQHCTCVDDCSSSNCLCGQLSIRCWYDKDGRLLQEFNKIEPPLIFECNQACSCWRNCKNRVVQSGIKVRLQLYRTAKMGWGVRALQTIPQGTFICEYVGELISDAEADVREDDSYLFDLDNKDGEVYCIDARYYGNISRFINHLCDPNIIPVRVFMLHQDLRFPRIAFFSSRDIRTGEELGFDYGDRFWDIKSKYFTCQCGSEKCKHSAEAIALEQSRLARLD
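Methyltransferase reactions run at room temperature for 2 h (20 nM enzyme, 500 nM biotin-H3K9 peptide, 20 uM SAM) after a 15 min compound preincubation; product detected by AlphaScreen beads and anti-H3K9me1 antibody.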
BAZ2B inh: blocks human BAZ2B | AlphaScreen BAZ2B-H3K14Ac peptide displacement | Potency, µM (top dose mostly 114 µM), hits mostly inhibitors | 4.4% of 360,000 active; also: nearly all actives have a fitted effect of over 60% in size
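Complex of BAZ2B and biotin-H3K14Ac (50 nM apiece) forms over 30 min at RT, then faces library compounds up to 110 uM for another 30 min; AlphaScreen beads added, 20 min dark incubation, luminescence read.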
Six1-Eya2 blk: inhibitors of human Six1/Eya2 interaction. activity change, % (test concentration not listed). AID 651725. 0.56% of 360,000 active. Q15475+O00167. AlphaScreen GST-Six1/His-Eya2 binding, biochemical; active compounds read low; in the data active = activity change below about -65%; inconclusive = mostly about -30% to -63%
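GST-Six1 + His-Eya2 (5X stock: 250/500 nM); Tris pH 8.0, 300 mM NaCl, 0.05% BSA, 0.02% Tween 20; GSH donor/Ni acceptor beads; 1 h 37 °C dark; AlphaScreen readout.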
JMJD2A Tudor inh: blocks the human JMJD2A Tudor domain; AID 504339; AlphaScreen JMJD2A-Tudor / H3K4me3 peptide binding; 4.4% of 390,000 active; Potency, µM (top dose mostly 114 µM), usual class: inhibitors; also: nearly all actives have a fitted effect of over 50% in size
CtBP-E1A blk: CtBP/E1A binding inhibition | AlphaScreen GST-E1A/His-CtBP binding, 1536-well; active compounds read low | activity change, % (concentration not given with the values) | 0.49% of 340,000 active; in the data active = activity change below about -65%; inconclusive = mostly about -30% to -63%
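GST-E1A and His-tagged CtBP (125 nM each as 5X stock) were preincubated with pin-transferred compound for 2 h at 37 °C in the dark, then glutathione donor and nickel acceptor beads were added for 1 h before AlphaScreen reading.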
HP1b chromo inh: inhibitors of HP1-beta chromodomain binding to methylated histone tails | AlphaScreen HP1-beta / biotin-H3K9me3 peptide binding | Potency, µM (doses to about 114 µM), usual class: inhibitors | 0.56% of 390,000 active | AID 540317; also: nearly all actives have a fitted effect of over 70% in size
Target sequence (P83916 whole entry, looked up): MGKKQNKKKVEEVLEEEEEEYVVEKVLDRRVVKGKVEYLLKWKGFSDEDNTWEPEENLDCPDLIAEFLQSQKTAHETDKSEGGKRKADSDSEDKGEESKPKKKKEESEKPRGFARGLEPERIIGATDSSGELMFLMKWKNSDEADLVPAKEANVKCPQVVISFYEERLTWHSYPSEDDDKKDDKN
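AlphaScreen: HP1-beta (50 nM) preformed 30 min with biotin-H3(1-18)K9me3 peptide (50 nM) in PBS pH 7.4, 0.01% Tween-20. Compound added for 30 min at RT, then streptavidin donor/nickel chelate acceptor beads (10 ug/mL) for 30 min.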
Numbers stand for hits; - = inactive; ? = inconclusive; . = not tested or not shown; [ ] = remark or other dose. Unless noted, calls follow the shape of the dose curve; as a rule, active = well fitted inhibition curve with a large enough effect; inconclusive = small, poorly fitted or top-dose-only effect; inactive = no such curve, though single readings can be large or run the other way.

SMILES | G9a block | BAZ2B inh | Six1-Eya2 blk | JMJD2A Tudor inh | CtBP-E1A blk | HP1b chromo inh
COc1c(Br)cc(Br)cc1/C=N/NC(=O)c1cccnc1 | - | - | - | - | - | -
COc1ccc(NC(=O)c2c(OC)cccc2OC)c(OC)c1 | ? | 50µM | - | 56µM | - | ?
COc1ccc(NC(=O)CSc2nc(N)c(C(=O)Nc3ccc(N(C)C)cc3)s2)cc1 | ? | - | - | - | - | -
Cc1nn(-c2ccccn2)c2nc(-c3cccs3)cc(C(=O)NCc3ccco3)c12 | 45µM | - | - | ? | - | -
Cc1cccc(N(CC(=O)N(C)Cc2ccccc2)S(=O)(=O)c2ccccc2)c1C | - | - | . | - | . | -
COc1ccc2oc(=O)c(C(=O)N3CCN(C(=O)c4ccco4)CC3)cc2c1 | 18µM | - | - | 79µM | - | -
O=C(Nc1ccc(N2CCOCC2)cc1)Nc1ccc2nc(-c3ccco3)c(-c3ccco3)nc2c1 | 1.8µM | - | ? | ? | ? | -
CCCN(CCC)C(=O)c1c[nH]c2ccc(S(=O)(=O)N(C)c3ccc(OCC)cc3)cc2c1=O | - | - | . | - | . | -
CNc1cc([N+](=O)[O-])ccc1N/C=C/C(=O)c1ccc2c(c1)OCO2 | - | - | - | - | - | -
Cc1cccc(-c2noc(-c3ccccc3C(=O)NCc3ccco3)n2)c1 | ? | 50.1µM | - | ? | - | -
COc1ccc(OC)c(NC(=O)Cn2c(=O)n(Cc3ccco3)c(=O)c3cc(OC)c(OC)cc32)c1 | - | ? | . | - | . | -
Cc1ccc(C2=CSC3=NCCN23)c(C)c1 | ? | - | - | ? | - | -
CCN(CC)c1ccc(/C=C2\C(=O)c3ccc(C(=O)O)cc3C2=O)cc1 | 11µM | 14µM | - | 45µM | - | 40µM
CCN(CC)CCNS(=O)(=O)c1ccc(Cl)cc1 | ? | - | - | - | - | -
CCOC(=O)[C@]12CCCC=C1N(Cc1ccccc1)C(=O)[C@H](CC(=O)N1CCCC1)C2 | . | . | - | . | - | .
Cc1nn(C)c(C(=O)Nc2cccc(Nc3ccccc3)c2)c1[N+](=O)[O-] | 45µM | 50µM | . | . | . | .
COc1ccc(-c2n[nH]c(=S)n2-c2ccc(C)cc2)cc1OC | 4µM | - | - | 6.3µM | - | -
CCOC(=O)c1ccc(NC(=O)c2c(NCc3sccc3C)sc3c2CCCCC3)cc1 | 8.9µM | 45µM | . | 56µM | . | -
O=C1/C(=C\c2ccc(Br)cc2)SC(=S)N1NS(=O)(=O)c1ccccc1 | - | - | - | ? | - | -
CSc1ccccc1C(=O)NCC1CCCO1 (stereo not drawn) | - | - | - | - | - | -
O=C(O)c1cccc(N2C(=S)N=C(Nc3ccccc3)C23CCCCC3)c1 | - | - | - | - | - | -
Cc1cccc(OCC(O)CN2CCN(c3ccccn3)CC2)c1C (stereo not drawn) | 44.7µM | - | - | 79.4µM | - | -
O=C1NN(c2ccc(Cl)c(Cl)c2)C(=O)/C1=C/c1ccc(-c2ccccc2C(=O)O)o1 | 39.8µM | 39.8µM | ? | ? | -72.1 | ?
CSc1ccc(/C=N/NC(=O)c2ccc(C)c(C)c2)cc1 | - | 50.1µM | - | ? | - | -
CCCc1cc(C(=O)Nc2sc3c(c2C#N)CCC3)no1 | 40µM | - | - | - | - | -
SMILES | G9a block | BAZ2B inh | Six1-Eya2 blk | JMJD2A Tudor inh | CtBP-E1A blk | HP1b chromo inh
O=C(c1ccccc1)c1ccc(OCC(O)CN2CCCCC2)cc1 (stereo not drawn) | - | - | - | - | - | -
COc1ccc(-c2nc3ccccc3n2Cc2ccc(C)cc2)cc1 | - | ? | - | - | - | -
COc1cc(OC)cc(-c2nnc(SCC(=O)N3CCC(C)CC3)o2)c1 | 22.4µM | - | . | - | . | -
S=c1[nH]c(-c2ccccc2)cn1/N=C/c1cccs1 | . | - | - | 3.16µM | - | -
COc1ccc(CNC(=O)c2ccc(-c3nc(CSc4ccc(C)cc4)c(C)o3)cc2)c(OC)c1 | - | - | . | - | . | -
CCOC(=O)c1ccc(N2C(=O)Cc3cc(OCC)c(OCC)cc3C2c2ccccc2)cc1 (stereo not drawn) | - | - | . | ? | . | -
COC(=O)c1ccccc1NC(=S)N(C)C | - | - | - | - | - | -
COc1ccc(OC)c(CCNC(=O)Cn2sc3nc(C)cc(C)c3c2=O)c1 | 1µM | 50.1µM | . | . | . | .
Cc1ccccc1NC(=S)N(CCN(C)C)C(C)c1cccnc1 (stereo not drawn) | - | - | - | - | - | -
COc1cccc(CNC(=O)Cn2nc(C)n3c(cc4cc(C)ccc43)c2=O)c1OC | - | - | . | - | . | -
CC(=O)Oc1cc(C)c(OC(C)=O)c2ccccc12 | - | . | . | . | . | .
CN(C)S(=O)(=O)N(CC(=O)N(Cc1ccccc1)Cc1ccccc1)c1ccccc1 | - | 56µM | - | ? | - | -
Cc1ccc(C2(C(F)(F)F)NC(=O)N3N=C4CCCCCN4C3=C2C#N)cc1 (stereo not drawn) | - | - | - | - | - | -
Cc1ccccc1Oc1nc2c(c(=O)n(C)c(=O)n2C)n1Cc1ccc(Br)cc1 | - | - | . | - | . | -
COc1cccc(CN2CCN(Cc3cccc(Br)c3)CC2)c1OC | ? | 20µM | - | 3.2µM | - | 22µM
CC(=O)c1cccc(NC(=O)Cc2cccs2)c1 | ? | - | - | - | - | -
Nc1c(N=O)c(=O)[nH]c(=O)n1-c1ccccc1 | . | . | - | 50.1µM | - | -
Cc1c(C(=O)NCC(c2ccco2)N(C)C)oc2c(Cl)cccc12 (stereo not drawn) | 50.1µM | 50.1µM | - | ? | - | ?
O=C(COC(=O)Cc1ccc(Cl)cc1)NCc1ccco1 | . | . | - | 56.2µM | - | ?
S=C(/N=c1/sccn1Cc1ccccc1)NC1CC1 | 50.1µM | 56.2µM | - | - | - | -
COc1ccc2[nH]c3c(=O)n(Cc4ccc(C(=O)N5CCC(C(N)=O)CC5)cc4)c(=S)[nH]c3c2c1 | 3.2µM | ? | ? | 4µM | . | ?
CC1=NOC(=O)/C1=C/c1ccc(O)cc1 | 50µM | 50µM | - | 16µM | - | -
COc1cc(Cl)c(C)cc1NC(=O)c1cc2c(Cl)nc3ccc(C)cc3c2s1 | - | ? | . | - | . | -
CCOc1ccc(C(=O)NCC(C)C)cc1 | 0.891µM | - | - | - | - | -
CC(C)c1ccccc1OCCCCN1CCCCC1 | . | . | - | - | . | -
CCCCCOCC1CC(C/C(C)=N/NC(N)=S)C(=O)O1 (stereo not drawn) | - | - | - | ? | - | -
OCc1ccccc1O | -[2.33 µM] | . | . | . | . | .
Cc1ccc2[nH]c(CSc3nnc(NC(=O)c4ccccc4C)s3)cc(=O)c2c1 | - | 56.2µM | . | - | . | -
